These results are taken from PubChem BioAssay.

The structures appear in SMILES notation. The source made the active and inactive calls.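 How the source made its calls: active means inhibition above 20% together with a positive visual image hit; inconclusive means visual image hit but inhibition not above 20%; inactive means no visual image hit.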

This assay is described as follows: inhibitors of TNFa-induced NFkB p65 translocation, primary screen, imaging, HUVEC, MLSMR starter and 10KST1 sets (AID 438).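 Further: compound added about 3h40 before a 20 min TNFalpha stimulation.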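 On inhibition: signal is the nuclear over cytoplasmic p65 intensity ratio per well.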 The settings on record: HUVEC TNFa-induced p65 nuclear translocation; cell count: measured here: nuclei count (cytotoxicity indicator), at 2.08 µM unless noted; inhibition: at 2 µM, stronger effect = higher value unless noted.
As a reminder, the inhibition is the drop in the measured response relative to a control, in per cent. As for `c1ccc(C2CC3CC(c4ccco4)N2O3)cc1` (configuration not stated), the cell count stood at 301 and the inhibition was -1.4% (inactive).
For `C(#CCN1CCOCC1)COCC#Cc1ccccc1`, the inhibition was 1.2% (inactive) and the cell count was 422.
For `CN1CCN(c2c[nH]c(=O)[nH]c2=O)CC1`, in that order: 0% (inactive) and 446.
On the same counts, the results for `CC(C)CC12CN3CCN(CC(C3)/C1=N/O)C2` are -16.4% (inactive) and 291.
On the same counts, the results for `CCCCOc1ccc(CN2CCN(CCO)CC2)cc1` are 2.9% (inactive) and 644.
With `CC(C)C(=O)c1cn(Cc2ccccc2C#N)c2ccccc12`, the cell count turned out to be 504 and the inhibition is 3.5% (inactive).
On to `Cc1ccc2nc(N3CCN(C)CC3)[nH]c2c1`, for which the inhibition is -15.9% (inactive) and the cell count was determined as 369.
For `COc1ccc(CC2C(=O)NC(=O)NC2=O)c(OC)c1`, in that order: 1.7% (inactive) and 757.
`N#Cc1ccccc1Cn1cc(C(=O)C2CC2)c2ccccc21`: the inhibition was -2.2% (inactive) and the cell count was 390.
For the compound `CC(C)(C)C(O)C(Oc1ccc(Cl)cc1)n1cncn1` (configuration not stated), the cell count was 268 and the inhibition was 4.3% (inactive).
Regarding `O=C(CCCOc1ccc(Cl)cc1Cl)N1CCC2(CC1)OCCO2`, the cell count was found to be 751 and the inhibition was -20.4% (inactive).
On the same counts, the results for `COc1ccc(CCn2c(O)c(C=NCCCN(C)C)c(=O)[nH]c2=O)cc1OC` are 338 and -1.6% (inactive).
For `COC(=O)CC1(Cc2ccccc2)C(=O)NC(=O)NC1=O`, in that order: 641 and -6.3% (inactive).
On the same counts, the results for `Cc1ccc(CC2C(=O)N(C)C(=O)N(C)C2=O)s1` are 451 and 2.6% (inactive).
As to `Cc1oc2ccc(OC(=O)N(C)C)cc2c1C(=O)OC(C)C`, the inhibition is 0.8% (inactive) and the cell count came to 450.
On the same counts, the results for `CCn1nc(-c2ccccc2)nc2c(=O)n(C)c(=O)nc1-2` are -31.1% (inactive) and 367.
